Data: PubChem BioAssay (NCI)
This is part of a sample that, as a whole, favours compounds with a hit. Of some 83,000 tested, about 20% had one in any assay.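 Results are percent growth after 48 hours of single-concentration exposure. 100 means growth as in untreated cells, lower positive values show inhibition; negative values down to -100 show cell death.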 Unmarked numbers belong to inactive results. Calls of active or inactive are those of the source. Rule for the calls: active = growth percent below 10; inactive = the rest.

Tests used:
Assay in all cases: NCI-60 one-dose screen, 48 h (100 = growth as untreated, 0 = no growth, -100 = all killed)
Conditions in all cases: 10 µM unless noted
NCI-H23 lung = test system: NCI-H23 lung
NCI-H226 lung = test system: NCI-H226 lung
NCI-H322M lung = test system: NCI-H322M lung
HOP-62 NSCLC = test system: HOP-62 NSCLC
NCI-H460 lung = test system: NCI-H460 lung
HOP-92 NSCLC = test system: HOP-92 NSCLC
NCI-H522 lung = test system: NCI-H522 lung
A549/ATCC NSCLC = test system: A549/ATCC NSCLC
786-0 renal = test system: 786-0 renal
COLO 205 colon = test system: COLO 205 colon

Structure (SMILES)	growth (NCI-H23 lung)	growth (NCI-H226 lung)	growth (NCI-H322M lung)	growth (HOP-62 NSCLC)	growth (NCI-H460 lung)	growth (HOP-92 NSCLC)	growth (NCI-H522 lung)	growth (A549/ATCC NSCLC)	growth (786-0 renal)	growth (COLO 205 colon)
CC1(C)CC[C@]23CC[C@]4(C)[C@H](CC[C@@H]5[C@@]6(C)C/C(=C/c7ccncc7)C(=O)C(C)(C)[C@@H]6CC[C@]54C)[C@H]2[C@H]1OC3=O	61.4% [100 µM]	77.4% [100 µM]	96.5% [100 µM]	10.2% [100 µM]	51% [100 µM]	16.8% [100 µM]	50.9% [100 µM]	70.1% [100 µM]	31% [100 µM]	90.5% [100 µM]
Cc1ccc(-c2cc(-c3ccc(C)cc3)nc(N3CCN(CCNc4ccnc5cc(Cl)ccc45)CC3)n2)cc1	41.7%	18%	55.7%	41.6%	6.78% (active)	-12.7% (active)	59.6%	59.1%	-38.8% (active)	10.9%
COc1cc(OC)c(/C=C/C(=O)c2c(N)cc(OC)cc2OC)c(OC)c1	8.81% (active)	75%	54.4%	43.6%	2.53% (active)	26.6%	-11.8% (active)	27.4%	35.2%	-24.4% (active)
CCCCCCCCCCCCCCNC(=O)Nc1ccc(Cl)c(Cl)c1	-0.614% (active)	18.5%	108%	56.6%	86.6%	9.28% (active)	-7% (active)	77.8%	12.3%	31.7%
CC(C)C1=NOC(=O)C1=Cc1cn(-c2ccco2)nc1-c1ccccc1	96.6%	102%	102%	79.1%	93.8%	94.1%	84.8%	99.2%	89.1%	103%
CN(C)c1cc(NN=C(c2ccc(O)cc2)c2ccc(O)cc2)c([N+](=O)[O-])cc1[N+](=O)[O-]	41%	98.7%	117%	58%	30.4%	73%	1.73% (active)	13.2%	16.7%	89.5%
COc1ccc2c(c1)C(C)Cc1c(Cl)nc(C)nc1N2C (stereo not given)	25.8%	38.6%	58.8%	29.4%	12.3%	41.7%	-17% (active)	21.8%	38.2%	-20.9% (active)
O=S(=O)(NCCCNc1nccc(-c2c(-c3cccc(F)c3)nc3occn23)n1)c1cccc2ccccc12	63.9%	36.3%	64.6%	74.4%	18.7%	63.9%	51.1%	33.5%	46.5%	-18.1% (active)
O=C(NCc1ccc(Cn2c(=O)sn(-c3ccccc3)c2=O)cc1)OCc1ccc2c(Br)cc(Br)c(O)c2n1	-47.2% (active)	-25.8% (active)	43.1%	-48.4% (active)	-21% (active)	-58.7% (active)	-47.1% (active)	-52.3% (active)	-78.7% (active)	-75.6% (active)
O=C(NNc1ccc(-c2ccccc2)nn1)c1ccc(F)cc1	104%	98.7%	94.3%	106%	99.1%	91.5%	95.2%	98.4%	78%	112%
CCOc1ccc(/C=C(\C#N)c2cc3ccccc3[nH]2)cc1	78.6%	90%	87.1%	54.7%	36.2%	87.4%	32.8%	38%	89.5%	49.4%
O=C(O)c1cccc(CN2CCN(c3cc4c(cc3F)c(=O)c(C(=O)O)cn4C3CC3)CC2)c1O	101%	106%	111%	105%	106%	97%	87.1%	99.5%	102%	103%
Cc1ccccc1OC(=O)c1cccc(Cl)c1	108%	108%	114%	145%	109%	101%	95.5%	102%	112%	129%
COc1ccc(N(c2nc(-c3ccc([N+](=O)[O-])cc3)cs2)C(C)C)cc1	65%	76.3%	83.1%	84.8%	84.1%	74.3%	67.8%	85.3%	88.4%	108%
CCOC(=O)n1cc(C2=C(c3ccc(OC)c(OC)c3)COC2=O)c2ccccc21	39.3%	55.5%	52%	26.1%	8.64% (active)	5.33% (active)	-23.6% (active)	17.8%	23.5%	-60.7% (active)
Cc1cc2c(C(C)C)c(O)c(O)c(C=NCc3ccoc3)c2c(O)c1-c1c(C)cc2c(C(C)C)c(O)c(O)c(C=NCc3ccco3)c2c1O	23.5%	72%	44.5%	53.3%	25.5%	21%	35.4%	26.3%	62.3%	10.6%
C[n+]1cccc(NC(=O)c2ccc3ccc4ccc(C(=O)Nc5ccc[n+](C)c5)nc4c3n2)c1	32.3%	5.55% (active)	37.3%	21.3%	-7.42% (active)	57.5%	-19% (active)	-3.45% (active)	76.2%	75.3%
CNc1cc(C(=O)O)nc(NC)n1	100%	98.8%	95.7%	103%	99.2%	87.1%	97.1%	101%	105%	105%
O=C1Nc2ccccc2/C1=C/C(=O)c1ccc(N2CCCCC2)cc1	75.7%	86.7%	96.6%	102%	77.9%	56.7%	61.7%	95.1%	98.7%	74.6%
O=C(O)c1ccccc1C(F)(F)F	66.7%	89.2%	106%	103%	102%	88.2%	72.1%	16.1%	96.2%	102%
COc1ccc(C2NC(=O)C(C#N)c3c2sc2c(F)cccc32)cc1 (stereo not given)	76.3%	60.3%	65.3%	46.4%	28.6%	54.2%	20.1%	42.6%	71%	91.6%
O=C(OCc1ccc2c(Cl)cc(Cl)c(O)c2n1)N1CCNCC1	47.1%	42.2%	47.1%	22.9%	15.4%	44.9%	42.4%	17.3%	61.1%	54.3%
CC(C)(C)c1cc(C(=O)Nc2ccccc2C(=O)NCCN)cc(C(C)(C)C)c1	79.9%	78.3%	21.9%	67.8%	-55.2% (active)	19.6%	16.1%	7.64% (active)	-35.7% (active)	-76.6% (active)
C[C@H]1[C@H](C)CC[C@]2(C(=O)O)CC[C@]3(C)C(=CC[C@@H]4[C@@]5(C)C/C(=C/c6ccco6)C(=O)C(C)(C)[C@@H]5CC[C@]43C)[C@H]12	-81.1% [100 µM] (active)	-52.3% [100 µM] (active)	-73.4% [100 µM] (active)	-75.7% [100 µM] (active)	-55.6% [100 µM] (active)	-87.7% [100 µM] (active)	-82.7% [100 µM] (active)	-52.5% [100 µM] (active)	-40.3% [100 µM] (active)	-60.9% [100 µM] (active)
Oc1c(CNCCNCc2cc(Cl)cc(Cc3ccccc3)c2O)cc(Cl)cc1Cc1ccccc1	17.4%	9.76% (active)	23.4%	19.4%	8.13% (active)	45.1%	43.7%	13.9%	-3.97% (active)	8.84% (active)
